Data on 4 compounds can be found in PubChem BioAssay.

Where “and” joins values, the source holds several entries; their conditions need not be identical. Identical values can stand only once. Calls of active or inactive are those of the source.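 How the source made its calls, unless noted: active means normalized viability below 100% at a tested concentration; inactive means the rest.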

The nature of experiment [1]: liver-stage malaria parasite growth inhibition, primary screen, cell-based, HepG2, luciferase luminescence, HepG2 viability (AID 624349; in the data active means parasite load remaining mostly below about 12%, no sharp cut-off; inactive means mostly above about 10%;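 further: 100% = mean of DMSO negative control wells on the same plate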). Conditions: P. berghei liver stage in HepG2, luciferase luminescence, concentration not given here; parasite load remaining: stronger effect = lower value; viability: measured here: HepG2 viability without parasites.
A short description of experiment [2]: stimulators of insulin release from INS-1E, primary screen, cell-based, 5 mM glucose, NPC library (AID 1117329;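 active means compound raises insulin release from rat beta cells at 5 mM glucose, no numeric limit stated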). Conditions: rat INS-1E insulin secretion, at 10 µM, stronger effect = higher value.
A short description of experiment [3]: growth inhibition of GSK3B-pretreated HCT116 cells – cell-based, CellTiter-Glo, 0.2 to 20 µM (AID 1117336;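 active means compounds lowering colon cancer cell viability after pretreatment blocking the GSK3B kinase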). The conditions noted are these: HCT116 viability after GSK3B inhibitor, at 20 µM, stronger effect = higher value.
Experiment [4] is described as follows: inhibition of endothelial tube formation, primary screen, imaging, VEGF stimulated, CD31 staining, tube area, NPC library (AID 1117340;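 active means compound that reduces growth-factor-driven endothelial tube area in a mixed cell culture, no cutoff stated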). Conditions: VEGF-stimulated ADSC/ECFC co-culture, at 10 µM, stronger effect = higher value.
Experiment [5] in a line: glucagon-like peptide 1 release enhancers, primary assay, NCI-H716 cell line, NPC library (AID 1117341;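 active means compound raises GLP1 secretion from the human gut endocrine cells, with no numeric limit stated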). The conditions noted are these: NCI-H716 cells, at 10 µM, stronger effect = higher value.
Experiment [6] in a line: HCT116 colon cancer cell growth inhibition, primary screen, CellTiter-Glo luminescence, NPC library (AID 1117342;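 active means compounds that lower survival of HCT116 colon cancer cells in the luminescence readout, no numeric limit stated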). Conditions: at 20 µM (top of the series). Background: In ATP-based viability assays light output follows the ATP content of the culture.
Experiment [7] in a line: CellTiter-Glo luminescent readout of SW480 viability loss, NPC library primary (AID 1117343;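 active means compounds that lower viability of the colon cancer cells in the luminescence readout, with no numeric limit stated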). The conditions noted are these: CellTiter-Glo luminescence; at 20 µM (top of the series) unless noted.
A short description of experiment [8]: decreased DLD-1 cellular survival, CellTiter-Glo luminescent readout, NPC compound collection, primary HTS (AID 1117346;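 active means compounds that lower survival of DLD-1 colon cancer cells in the luminescence readout, no cutoff given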). Conditions: DLD-1 viability, CellTiter-Glo luminescence; at 20 µM (top of the series).
Experiment [9] can be described thus: differential killing of epithelial or mesenchymal cells, primary screen, imaging, PC-3E GFP, TEM4-18 mCherry, co-culture (AID 1345086;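 active means compounds killing one labelled cell type while sparing the other, by normalised counts and ratio limits, not self-fluorescent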;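 on all read-outs here: cells exposed to compound for 72 h before imaging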;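 on red/green cell ratio (normalised): normalised mesenchymal count divided by normalised epithelial count so high means epithelial killing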). The conditions noted are these: imaging cell counts, at 1 µM; for red/green cell ratio (normalised): actives lie on both sides, counts scaled to control wells, 1 = unselective.
Experiment [10] is described as follows: survival rescue of mitochondrial mutant cells in low glucose, primary screen, MELAS cybrids, Rieske KO mouse fibroblasts, CellTiter-Glo (AID 1508586;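 active means mean z-score across replicates of 1.96 or higher in either the MELAS or the Rieske mutant cell line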;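 further: z relative to plate mean and SD of compound and empty wells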).
In experiment [11] the target is NAD(+) hydrolase SARM1 (Homo sapiens) (UniProt Q6SZW1). Briefly: SARM1 TIR NADase inhibitors, cell lysate, NAD-Glo luminescence (AID 1508614;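 active means compound whose remaining NAD level is above about 45 nM, limit read from the data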). The conditions noted are these: SAM-TIR HEK293T lysate NADase, at 1 µM, stronger effect = higher value.
A short description of experiment [12]: viability rescue of complex I mutant cybrids, primary screen, cell-based, galactose medium, ATP luminescence (AID 1645843;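 active means z-score of at least 1.8 in each of two replicates, scored against plate mean and spread of sample wells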;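 further: positive z means more ATP and so rescue of galactose-driven cybrid death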). The conditions noted are these: complex I mutant cybrid cells, 72 h, stronger effect = higher value.
The target of experiment [13] is 6-phosphogluconate dehydrogenase, decarboxylating (Homo sapiens) (UniProt P52209). Briefly: 6PGD enzyme inhibitors, primary screen, biochemical, human, recombinant enzyme, NADPH absorbance (AID 1159550;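 active means at least 20% inhibition of 6-phosphogluconate dehydrogenase activity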). The conditions noted are these: recombinant 6PGD, NADPH absorbance 341 nm; at 10 µM; stronger effect = higher value.
The test system of experiment [14] is Hepatitis C virus NS3 helicase. Briefly: HCV NS3 helicase inhibitors, primary screen, biochemical, fluorescence polarization, NIH Clinical Collection (AID 743270; call rule not given here). Conditions: NS3 helicase binding to Cy5-dT15 DNA, stronger effect = higher value, concentration not given here. Background: Polarisation of emitted light reports the rotation of a fluorescent probe.
The nature of experiment [15]: modulation of C. elegans fzo-1 (AID 1259413; call rule not given here;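 further: fzo-1 mutant C. elegans worms in liquid wells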). The conditions noted are these: C. elegans fzo-1 modulator screen, mean read-out; stronger effect = higher value.
Experiment [16] can be described thus: sensitizers of A549 cells to miR-34 induction, primary screen, imaging, A549 dox-inducible miR-34, nuclei and caspase counts (AID 1347080;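 active means compounds whose cell count with miR-34 switched on is under 0.7 times the count with it off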). The conditions noted are these: A549 miR-34 inducible, Hoechst nuclei count, 48 h.
A short description of experiment [17]: ovarian cancer cell viability with rucaparib, profiling panel, oncology-focused library, rucaparib conditional (AID 1508598). The conditions noted are these: patient-derived ovarian cancer cells, CellTiter-Glo viability, 144 h, stronger effect = lower value.
[18] abbreviates: measured here: epithelial PC-3E GFP cell survival.
[19] abbreviates: measured here: mesenchymal TEM4-18 mCherry cell survival.
The mark [20] stands for this setting: MELAS cybrid survival, CellTiter-Glo 48 h, stronger effect = higher value.
Where [21] appears, read: Rieske KO mouse fibroblast survival, CellTiter-Glo 72 h.

Sequence of 6-phosphogluconate dehydrogenase, decarboxylating (Homo sapiens) (P52209 whole entry, looked up): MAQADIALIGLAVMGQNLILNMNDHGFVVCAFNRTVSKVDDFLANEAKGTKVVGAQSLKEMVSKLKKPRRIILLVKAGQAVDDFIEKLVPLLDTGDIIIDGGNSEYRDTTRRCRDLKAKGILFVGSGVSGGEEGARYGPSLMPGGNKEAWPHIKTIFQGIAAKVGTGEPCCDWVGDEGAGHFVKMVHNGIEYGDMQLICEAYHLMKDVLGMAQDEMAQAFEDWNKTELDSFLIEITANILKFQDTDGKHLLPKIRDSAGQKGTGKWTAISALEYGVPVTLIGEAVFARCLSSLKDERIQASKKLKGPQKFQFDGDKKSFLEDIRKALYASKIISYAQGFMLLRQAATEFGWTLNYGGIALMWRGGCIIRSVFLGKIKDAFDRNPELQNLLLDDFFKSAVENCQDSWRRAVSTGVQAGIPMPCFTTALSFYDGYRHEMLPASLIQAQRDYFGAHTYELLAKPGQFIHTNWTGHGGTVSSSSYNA
Sequence of NAD(+) hydrolase SARM1 (Homo sapiens) (Q6SZW1 whole entry, looked up): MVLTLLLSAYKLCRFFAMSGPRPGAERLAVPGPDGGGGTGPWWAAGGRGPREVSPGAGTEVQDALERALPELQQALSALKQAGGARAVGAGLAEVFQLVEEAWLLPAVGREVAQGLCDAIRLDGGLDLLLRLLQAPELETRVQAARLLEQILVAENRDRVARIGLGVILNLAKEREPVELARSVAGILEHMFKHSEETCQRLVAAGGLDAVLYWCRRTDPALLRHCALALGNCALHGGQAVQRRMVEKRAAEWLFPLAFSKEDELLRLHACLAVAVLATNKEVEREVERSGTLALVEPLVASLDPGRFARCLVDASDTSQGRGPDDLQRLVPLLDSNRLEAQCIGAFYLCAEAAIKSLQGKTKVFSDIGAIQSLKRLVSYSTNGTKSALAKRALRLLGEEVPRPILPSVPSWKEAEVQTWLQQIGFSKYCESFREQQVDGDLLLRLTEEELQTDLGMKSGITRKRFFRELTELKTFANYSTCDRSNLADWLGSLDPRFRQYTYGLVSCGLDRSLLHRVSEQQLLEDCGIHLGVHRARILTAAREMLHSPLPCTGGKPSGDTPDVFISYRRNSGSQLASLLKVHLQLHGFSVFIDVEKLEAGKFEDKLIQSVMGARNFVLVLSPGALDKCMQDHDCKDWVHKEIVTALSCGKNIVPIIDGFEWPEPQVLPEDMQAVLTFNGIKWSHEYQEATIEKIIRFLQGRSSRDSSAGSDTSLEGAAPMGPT

In general, viability refers to a read-out of living cells in per cent, often relative to untreated cells. With `O=S(=O)(c1cccc2cnccc12)N1CCCNCC1`, the parasite load remaining in [1] was 62.2% (inactive) and 44.5% (inactive). Also, in experiment [1], the viability is 103% and 67.7%. In addition, in [2], the insulin secretion stimulation is 4.95% (inactive). Further, the viability decrease in [3] is 18.1% (inactive). The tube area decrease in [4] was -19.8% (inactive). Further, the GLP1 secretion stimulation in experiment [5] was -2.6% (inactive). The inhibition of viability in experiment [6] is 24.3% (inactive). Besides, the viability decrease (inhibition) is -4.3% (inactive) in experiment [7] and 15.4% (inactive) in [8]. Also, in experiment [9], the red/green cell ratio (normalised) was 1.1 (inactive). The normalised cell number in [9] (setting [18]) is 0.86; in experiment [9] (setting [19]) it was 0.95. Besides, the z-score in [10] (setting [20]) is -0.155 (inactive) and -0.944 (inactive); in [10] (setting [21]), -1.52 and 0.0333; in experiment [12], -0.745 (inactive) and -1.1 (inactive). In experiment [11], the remaining NAD is 10 nM (inactive).
By inhibition is commonly meant the relative decrease from the control value, in per cent. In the case of `CC(=O)Oc1ccc2c(c1)CC[C@@H]1[C@@H]2CC[C@]2(C)C(=O)CC[C@@H]12`, the inhibition in [13] is -18% (inactive).
Turning to `N[C@@H](Cc1cnc[nH]1)C(=O)Nc1ccc2ccccc2c1`, the inhibition in [13] was -4.42% (inactive).
Regarding `CC(C)n1c(/C=C/[C@@H](O)C[C@@H](O)CC(=O)O)c(-c2ccc(F)cc2)c2ccccc21`, in experiment [1], the parasite load remaining was 164% (inactive) and 130% (inactive). For the same compound, the viability in [1] was 82.3% and 114%; in experiment [17] (at 0.000305 µM, OCI-C5x cells, with rucaparib 10 µM, 100% = cells with rucaparib alone), 102% (inactive); in experiment [17] (at 0.000305 µM, OCI-C5x cells, without rucaparib), 102% (inactive); in experiment [17] (at 0.000305 µM, OCI-P5x cells, with rucaparib 20 µM, 100% = cells with rucaparib alone) it was 86.5% (active); in experiment [17] (at 0.000305 µM, OCI-P5x cells, without rucaparib), 89.2% (active); in experiment [17] (at 0.00122 µM, OCI-C5x cells, with rucaparib 10 µM, 100% = cells with rucaparib alone) it was 102% (inactive). In addition, the viability in experiment [17] (at 0.00122 µM, OCI-C5x cells, without rucaparib) was 109% (inactive); in experiment [17] (at 0.00122 µM, OCI-P5x cells, with rucaparib 20 µM, 100% = cells with rucaparib alone), 89.7% (active); in experiment [17] (at 0.00122 µM, OCI-P5x cells, without rucaparib), 88.8% (active); in [17] (at 0.00488 µM, OCI-C5x cells, with rucaparib 10 µM, 100% = cells with rucaparib alone), 92% (active); in experiment [17] (at 0.00488 µM, OCI-C5x cells, without rucaparib) it was 96.6% (active); in [17] (at 0.00488 µM, OCI-P5x cells, with rucaparib 20 µM, 100% = cells with rucaparib alone) it was 82.4% (active). For the same compound, the viability is 87.2% (active) in experiment [17] (at 0.00488 µM, OCI-P5x cells, without rucaparib); 73.9% (active) in experiment [17] (at 0.0195 µM, OCI-C5x cells, with rucaparib 10 µM, 100% = cells with rucaparib alone); 71.3% (active) in experiment [17] (at 0.0195 µM, OCI-C5x cells, without rucaparib); 44.2% (active) in [17] (at 0.0195 µM, OCI-P5x cells, with rucaparib 20 µM, 100% = cells with rucaparib alone); 53.6% (active) in [17] (at 0.0195 µM, OCI-P5x cells, without rucaparib); 50.9% (active) in [17] (at 0.0781 µM, OCI-C5x cells, with rucaparib 10 µM, 100% = cells with rucaparib alone). Further, the viability in experiment [17] (at 0.0781 µM, OCI-C5x cells, without rucaparib) was 54.7% (active); in experiment [17] (at 0.0781 µM, OCI-P5x cells, with rucaparib 20 µM, 100% = cells with rucaparib alone), 21.8% (active); in experiment [17] (at 0.0781 µM, OCI-P5x cells, without rucaparib), 31% (active); in experiment [17] (at 0.313 µM, OCI-C5x cells, with rucaparib 10 µM, 100% = cells with rucaparib alone), 32.6% (active); in experiment [17] (at 0.313 µM, OCI-C5x cells, without rucaparib) it was 33.3% (active); in experiment [17] (at 0.313 µM, OCI-P5x cells, with rucaparib 20 µM, 100% = cells with rucaparib alone) it was 8.26% (active). For the same compound, the viability in experiment [17] (at 0.313 µM, OCI-P5x cells, without rucaparib) is 10.2% (active); in experiment [17] (at 1.25 µM, OCI-C5x cells, with rucaparib 10 µM, 100% = cells with rucaparib alone), 20.2% (active); in [17] (at 1.25 µM, OCI-C5x cells, without rucaparib), 22.5% (active); in experiment [17] (at 1.25 µM, OCI-P5x cells, with rucaparib 20 µM, 100% = cells with rucaparib alone), 5.66% (active); in experiment [17] (at 1.25 µM, OCI-P5x cells, without rucaparib), 4.09% (active); in experiment [17] (at 5 µM, OCI-C5x cells, with rucaparib 10 µM, 100% = cells with rucaparib alone) it was 7.97% (active). For the same compound, the viability in experiment [17] (at 5 µM, OCI-C5x cells, without rucaparib) was 7.19% (active); in experiment [17] (at 5 µM, OCI-P5x cells, with rucaparib 20 µM, 100% = cells with rucaparib alone), 5.66% (active); in experiment [17] (at 5 µM, OCI-P5x cells, without rucaparib), 4.42% (active). Moreover, the inhibition in [14] is -2.27% (inactive). Also, the insulin secretion stimulation in experiment [2] is 3.6% (inactive). In addition, the viability decrease in experiment [3] is 97.8% (active). In addition, in experiment [4], the tube area decrease is 100% (active). Further, the GLP1 secretion stimulation in experiment [5] was 1.4% (inactive). The inhibition of viability in [6] is 88.8% (active). The viability decrease (inhibition) in [7] was 111% (active); in experiment [8], 50.2% (active). Further, in [15], the mean signal is 243 (inactive). In [9], the red/green cell ratio (normalised) was 0.7 (inactive). In addition, the normalised cell number came to 0.75 in [9] (setting [18]) and 0.53 in experiment [9] (setting [19]). In addition, the fold change in experiment [16] (stronger effect = lower value, cell number ratio, induced over uninduced) was 1.1 (inactive) and 1.08 (inactive); in experiment [16] (measured here: relative caspase fold change +Dox/-Dox), 0.844 and 2.14. Further, the cell count was 1760 and 2100 in [16] (measured here: total cells with miR-34 induction, stronger effect = lower value); 1610 and 1940 in [16] (measured here: total cells without miR-34 induction). Besides, the z-score was -1.26 (inactive) in experiment [10] (setting [20]); -0.983 in experiment [10] (setting [21]); -0.215 (inactive) and -1.78 (inactive) in [12]. For the same compound, the remaining NAD in experiment [11] was 10 nM (inactive).
